# According to the supplement of paper PMC11732987, “Enantioselective OTUD7B fragment discovery through chemoproteomics screening and high-throughput optimisation” (Communications Chemistry, 2025):
# Unmarked numbers belong to inactive results.
# How the values were obtained:
# Experiment in all cases: log2 ratio of Biotin-Ahx-Ub-VS probe labelling (fragment/DMSO); higher = less target engagement (more negative = stronger competition), active = hit call of the paper (q ≤ 0.05, log2 ratio ≤ -1)
# Details in all cases: compound concentration: 200 uM; treatment time: 3 h
# OTUD6B = target: T1, OTUD6B (UniProt Q8N6M0)
# T1 sequence (whole entry): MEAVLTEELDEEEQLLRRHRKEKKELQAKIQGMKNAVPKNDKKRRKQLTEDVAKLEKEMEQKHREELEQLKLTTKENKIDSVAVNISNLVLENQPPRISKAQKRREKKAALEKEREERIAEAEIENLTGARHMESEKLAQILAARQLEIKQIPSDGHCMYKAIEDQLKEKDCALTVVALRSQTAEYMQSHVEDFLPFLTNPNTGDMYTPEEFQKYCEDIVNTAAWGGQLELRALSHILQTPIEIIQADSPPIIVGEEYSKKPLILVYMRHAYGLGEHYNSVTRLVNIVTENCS
# Summary of the method: (§1)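 Global-median-normalised Spectronaut label-free quantities were compared by unpaired t-test, and values are average log2 ratios of fragment over vehicle. Only proteins with ≥2 unique peptides were used. HEK293T lysate (495 µg per sample) was treated in triplicate with fragment at 200 µM or vehicle for 3 h and then with Biotin-Ahx-Ub-VS at 0.5 µM final for 1 h. Labelled DUBs were then NeutrAvidin-enriched, digested with LysC and trypsin, and run by diaPASEF LC-MS/MS.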
# OTUD7B = target: T2, OTUD7B (UniProt Q6GQQ9)
# T2 sequence (whole entry): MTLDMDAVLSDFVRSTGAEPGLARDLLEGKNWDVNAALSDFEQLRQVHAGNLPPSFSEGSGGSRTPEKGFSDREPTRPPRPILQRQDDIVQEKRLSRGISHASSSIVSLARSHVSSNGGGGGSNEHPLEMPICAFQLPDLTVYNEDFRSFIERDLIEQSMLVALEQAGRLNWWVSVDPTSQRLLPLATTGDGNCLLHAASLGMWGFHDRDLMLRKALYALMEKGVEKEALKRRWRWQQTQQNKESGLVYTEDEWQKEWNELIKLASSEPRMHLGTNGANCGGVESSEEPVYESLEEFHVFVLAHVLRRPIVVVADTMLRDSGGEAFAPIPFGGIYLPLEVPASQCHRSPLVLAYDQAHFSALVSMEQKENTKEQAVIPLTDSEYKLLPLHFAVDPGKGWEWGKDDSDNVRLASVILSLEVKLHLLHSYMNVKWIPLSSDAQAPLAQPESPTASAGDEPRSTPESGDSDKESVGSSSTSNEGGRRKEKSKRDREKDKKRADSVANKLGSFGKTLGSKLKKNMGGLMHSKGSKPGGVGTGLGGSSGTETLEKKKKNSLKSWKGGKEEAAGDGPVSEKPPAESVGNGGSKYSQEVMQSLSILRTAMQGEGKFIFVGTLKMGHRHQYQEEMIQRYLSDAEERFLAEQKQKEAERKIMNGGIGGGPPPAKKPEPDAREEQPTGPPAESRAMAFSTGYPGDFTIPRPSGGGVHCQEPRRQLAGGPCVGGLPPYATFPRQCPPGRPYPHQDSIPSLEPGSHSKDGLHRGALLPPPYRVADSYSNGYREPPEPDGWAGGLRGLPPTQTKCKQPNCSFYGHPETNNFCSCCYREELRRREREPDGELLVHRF
# Summary of the method: as §1
# PRPF8 = PRPF8 (UniProt Q6P2Q9)
# Summary of the method: as §1
# PSMD7 = target: T3, PSMD7 (UniProt P51665)
# T3 sequence (whole entry): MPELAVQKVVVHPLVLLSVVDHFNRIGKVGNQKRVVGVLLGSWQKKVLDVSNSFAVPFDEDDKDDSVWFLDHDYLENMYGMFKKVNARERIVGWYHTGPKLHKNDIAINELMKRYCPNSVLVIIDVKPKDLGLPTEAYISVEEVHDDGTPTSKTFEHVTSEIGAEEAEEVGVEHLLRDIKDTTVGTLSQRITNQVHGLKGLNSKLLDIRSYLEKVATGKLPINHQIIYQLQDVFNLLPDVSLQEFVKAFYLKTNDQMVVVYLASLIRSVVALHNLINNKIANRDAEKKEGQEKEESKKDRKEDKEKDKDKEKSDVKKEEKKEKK
# Summary of the method: as §1
# UCHL1 = UCHL1 (UniProt P09936)
# Chain of UCHL1 (P09936 whole entry, looked up): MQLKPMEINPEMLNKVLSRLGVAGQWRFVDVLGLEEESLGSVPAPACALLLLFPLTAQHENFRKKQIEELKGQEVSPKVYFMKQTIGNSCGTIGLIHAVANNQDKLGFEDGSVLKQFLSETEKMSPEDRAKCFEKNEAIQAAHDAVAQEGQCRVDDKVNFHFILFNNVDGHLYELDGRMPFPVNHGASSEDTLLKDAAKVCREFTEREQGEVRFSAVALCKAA
# Summary of the method: as §1
# UCHL3 = target: T4, UCHL3 (UniProt P15374)
# T4 sequence (whole entry): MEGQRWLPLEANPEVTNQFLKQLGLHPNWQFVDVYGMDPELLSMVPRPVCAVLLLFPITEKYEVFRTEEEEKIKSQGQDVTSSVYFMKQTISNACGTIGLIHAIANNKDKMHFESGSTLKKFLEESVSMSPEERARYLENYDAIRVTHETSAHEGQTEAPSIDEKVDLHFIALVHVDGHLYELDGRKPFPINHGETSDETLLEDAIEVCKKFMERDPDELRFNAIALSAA
# Summary of the method: as §1
# UCHL5 = target: T5, UCHL5 (UniProt Q9Y5K5)
# T5 sequence (whole entry): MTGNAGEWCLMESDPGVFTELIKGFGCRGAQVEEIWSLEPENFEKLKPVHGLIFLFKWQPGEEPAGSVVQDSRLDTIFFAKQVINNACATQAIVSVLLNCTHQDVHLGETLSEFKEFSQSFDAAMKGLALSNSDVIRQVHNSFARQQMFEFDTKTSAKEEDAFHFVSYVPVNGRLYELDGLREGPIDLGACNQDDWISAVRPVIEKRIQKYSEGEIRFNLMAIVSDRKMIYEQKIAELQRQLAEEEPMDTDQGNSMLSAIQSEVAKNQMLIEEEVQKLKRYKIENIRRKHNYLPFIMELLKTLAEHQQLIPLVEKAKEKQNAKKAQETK
# Summary of the method: as §1
# USP10 = USP10 (UniProt Q14694)
# Chain of USP10 (Q14694 whole entry): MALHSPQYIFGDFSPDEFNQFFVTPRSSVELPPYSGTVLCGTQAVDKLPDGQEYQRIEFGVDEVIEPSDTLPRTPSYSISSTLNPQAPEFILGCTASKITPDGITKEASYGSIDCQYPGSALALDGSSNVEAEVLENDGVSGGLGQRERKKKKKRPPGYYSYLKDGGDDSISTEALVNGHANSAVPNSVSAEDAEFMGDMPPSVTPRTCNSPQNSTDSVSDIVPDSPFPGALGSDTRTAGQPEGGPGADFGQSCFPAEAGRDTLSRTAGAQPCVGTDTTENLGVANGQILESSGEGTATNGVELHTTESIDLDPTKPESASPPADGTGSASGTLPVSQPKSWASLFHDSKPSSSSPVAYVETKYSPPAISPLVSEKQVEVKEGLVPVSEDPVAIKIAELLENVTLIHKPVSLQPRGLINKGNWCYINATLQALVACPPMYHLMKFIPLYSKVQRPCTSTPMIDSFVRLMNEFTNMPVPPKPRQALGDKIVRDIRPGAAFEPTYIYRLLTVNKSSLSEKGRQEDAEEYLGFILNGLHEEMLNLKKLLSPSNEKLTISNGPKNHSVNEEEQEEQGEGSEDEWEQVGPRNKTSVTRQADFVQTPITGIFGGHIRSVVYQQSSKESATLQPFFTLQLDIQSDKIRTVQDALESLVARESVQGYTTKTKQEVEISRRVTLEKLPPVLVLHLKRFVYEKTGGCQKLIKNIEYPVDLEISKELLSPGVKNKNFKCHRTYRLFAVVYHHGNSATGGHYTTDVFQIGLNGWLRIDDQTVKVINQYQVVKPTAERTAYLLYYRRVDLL
# Summary of the method: as §1
# USP15 = target: T6, USP15 (UniProt Q9Y4E8)
# T6 sequence (whole entry): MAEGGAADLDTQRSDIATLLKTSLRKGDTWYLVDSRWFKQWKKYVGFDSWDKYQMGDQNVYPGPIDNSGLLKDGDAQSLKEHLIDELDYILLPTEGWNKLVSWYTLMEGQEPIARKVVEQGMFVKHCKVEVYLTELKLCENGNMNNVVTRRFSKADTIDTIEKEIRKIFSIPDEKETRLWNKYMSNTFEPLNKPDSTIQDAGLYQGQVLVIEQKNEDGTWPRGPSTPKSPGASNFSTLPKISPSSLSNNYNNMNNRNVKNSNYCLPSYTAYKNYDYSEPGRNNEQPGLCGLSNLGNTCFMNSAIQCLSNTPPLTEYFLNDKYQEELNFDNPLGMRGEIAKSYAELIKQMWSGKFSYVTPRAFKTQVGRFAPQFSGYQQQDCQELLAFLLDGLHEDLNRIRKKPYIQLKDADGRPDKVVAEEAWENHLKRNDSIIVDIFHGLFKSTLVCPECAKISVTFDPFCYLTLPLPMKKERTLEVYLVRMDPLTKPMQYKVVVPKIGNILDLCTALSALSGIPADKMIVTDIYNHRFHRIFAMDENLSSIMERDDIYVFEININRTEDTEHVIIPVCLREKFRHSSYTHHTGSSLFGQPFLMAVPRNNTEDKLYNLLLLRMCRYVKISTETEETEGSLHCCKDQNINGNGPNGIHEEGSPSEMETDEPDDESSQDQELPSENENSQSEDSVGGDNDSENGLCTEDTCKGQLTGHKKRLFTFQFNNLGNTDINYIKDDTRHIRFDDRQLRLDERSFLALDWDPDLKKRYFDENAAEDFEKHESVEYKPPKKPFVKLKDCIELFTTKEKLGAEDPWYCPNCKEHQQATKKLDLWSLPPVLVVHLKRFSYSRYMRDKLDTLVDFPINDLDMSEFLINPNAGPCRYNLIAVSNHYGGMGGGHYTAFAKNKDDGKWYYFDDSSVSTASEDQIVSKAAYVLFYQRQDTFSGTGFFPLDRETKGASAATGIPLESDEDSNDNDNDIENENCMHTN
# Summary of the method: as §1
structure (smiles),measurement,setting,value
Cl.O=C(CCl)N1CCn2ncc(O)c2C1,log2 ratio of Biotin-Ahx-Ub-VS probe labelling,OTUD6B,-0.223
same,log2 ratio of Biotin-Ahx-Ub-VS probe labelling,OTUD7B,-1.54 (active)
same,log2 ratio of Biotin-Ahx-Ub-VS probe labelling,PRPF8,0.218
same,log2 ratio of Biotin-Ahx-Ub-VS probe labelling,PSMD7,-0.249
same,log2 ratio of Biotin-Ahx-Ub-VS probe labelling,UCHL1,-1.49 (active)
same,log2 ratio of Biotin-Ahx-Ub-VS probe labelling,UCHL3,-0.188
same,log2 ratio of Biotin-Ahx-Ub-VS probe labelling,UCHL5,-1.12 (active)
same,log2 ratio of Biotin-Ahx-Ub-VS probe labelling,USP10,-0.00467
same,log2 ratio of Biotin-Ahx-Ub-VS probe labelling,USP15,-0.99
